Assay outcomes deposited in PubChem by National Center for Advancing Translational Sciences (NCATS).
A selection: hits, their analogues and other compounds. The true share with any hit is near 21%.
Shiga inhibitor: Shiga toxin inhibition; inhibition, % at 38.7 µM; Vero cells, Shiga toxin protein synthesis inhibition reporter; 290,000 compounds, 9.2% hits; in the data active means inhibition mostly above about 28%, no sharp cut-off; inactive means mostly below about 43%; further: 0% is about no effect
Cycloheximide cs: counter-screen hit for Shiga toxin inhibitors, cycloheximide | cell reporter, cycloheximide protein synthesis inhibition counterscreen | 300,000 compounds, 12% hits | max response, %; in the data active means max response mostly above about 13%, no sharp cut-off; inactive means mostly below about 14%; further: read at 38.3 µM for the half of the compounds with a filed dose; 0% is about no effect
FBPA Giardia inh: inhibitors of Giardia lamblia fructose-1,6-bisphosphate aldolase | A8B2U2 | purified Giardia FBPA | Potency, µM (doses to about 59.6 µM), inactives show top-dose activity, negative = inhibition, usual class: inhibitors | 290,000 compounds, 0.71% hits; further: potency means the concentration at half of the fitted maximal effect; on the % scale 0 is the no-effect control and ±100 the full control effect; nearly all actives have a fitted effect of over 55% in size
Target sequence (A8B2U2 whole entry, looked up): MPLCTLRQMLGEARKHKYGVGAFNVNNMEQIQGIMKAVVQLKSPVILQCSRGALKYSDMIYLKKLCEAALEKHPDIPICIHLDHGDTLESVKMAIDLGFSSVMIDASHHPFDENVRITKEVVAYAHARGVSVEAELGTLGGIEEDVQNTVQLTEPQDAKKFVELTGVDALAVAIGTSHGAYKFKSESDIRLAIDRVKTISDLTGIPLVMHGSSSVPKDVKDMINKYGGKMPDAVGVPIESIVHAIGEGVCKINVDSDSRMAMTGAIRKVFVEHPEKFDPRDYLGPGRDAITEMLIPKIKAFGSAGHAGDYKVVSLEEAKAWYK
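40 nM FBPA preincubated 10 min at RT with compound (up to 57.5 uM final), then substrate plus GAPDH/TPI/NAD/arsenate coupling and diaphorase/resazurin added. Fluorescence read after 20 min at RT, 525/598 nm.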
NS1 function inh: inhibitors of influenza NS1 protein function | Potency, µM (titrated, usually from 46.1 µM), inactives show at the highest dose activity, positive = more growth | 270,000 compounds, 0.4% hits; calls by dose curve; further: potency means the concentration at half of the fitted maximal effect; actives are rising curves; nearly all actives have a fitted effect of over 50% in size
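S. cerevisiae expressing influenza A NS1, grown in glucose, washed, then diluted 1:100 into pH 6.0 -URA galactose medium with 23 nl compound. Growth recovery read as OD600; NS1-free strain serves as control.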
Pf growth 96h: P. falciparum growth inhibition at 96 hours | P. falciparum luciferase reporter growth, 96 h | Potency, µM (series often up to 28.7 µM), inactives show top-dose activity change, negative = inhibition, hits mostly inhibitors | 320,000 compounds, 6.9% hits | AID 504834; further: potency means the concentration at half of the fitted maximal effect; on the % scale 0 is the no-effect control and ±100 the full control effect
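Infected RBCs, 2% Hct / 0.05% parasitemia final; luciferase-reporter P. falciparum; cpd 96 h, 37 C, 5% CO2; luciferase detection reagent; luminescence.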
Pf growth 48h: inhibits P. falciparum growth in the first generation, 48 h; P. falciparum luciferase growth in erythrocytes, 48 h; Potency, µM (top dose mostly 28.7 µM), for the others: at the top dose activity change, negative = inhibition, most hits filed as inhibitors; 310,000 compounds, 5.9% hits; further: potency means the concentration at half of the fitted maximal effect; on the % scale 0 is the no-effect control and ±100 the full control effect
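A one-generation exposure of luciferase-tagged malaria parasites in RPMI 1640/Albumax erythrocyte culture, 37 C and 5% CO2. Inhibition is inferred from decreased luminescence after adding detection reagent.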
An asterisk follows results filed as active; [ ] = remark or other dose. Unless noted, the call rests on the fitted dose curve; in most records, active means well fitted curve in the direction sought with a large enough effect; inconclusive means small, poorly fitted or top-dose-only effect, or another doubt; inactive means no such curve, though single readings can be large; an effect the other way counts as inactive or inconclusive.

What do the screens show for `O=C(N/N=C/c1cc(Br)ccc1O)c1ccncc1`?
Shiga inhibitor: -3; Cycloheximide cs: 8; FBPA Giardia inh: 15%; NS1 function inh: -73%; Pf growth 96h: 1.7µM*; Pf growth 48h: 2.6µM*

How did CCn1c(=O)cc(SCC(=O)N2CCN(C(=O)c3ccco3)CC2)c2ccccc21 do in these assays?
Shiga inhibitor: 16; Cycloheximide cs: 5; FBPA Giardia inh: -1%; NS1 function inh: -4%; Pf growth 96h: 5.9µM*; Pf growth 48h: -14%

Results for O=C(Nc1ccc2nsnc2c1)N1CCCCC1 ?
Shiga inhibitor: 55; Cycloheximide cs: 30*; FBPA Giardia inh: inconclusive; NS1 function inh: -6%; Pf growth 96h: 22%

What do the screens show for `O=C(CCc1ccccc1)NNC(=O)c1cccc(F)c1`?
Shiga inhibitor: -8; Cycloheximide cs: 2; FBPA Giardia inh: 5%; Pf growth 96h: 51%; Pf growth 48h: 31%

Results for COc1ccccc1CCC(=O)Nc1ccc2c(c1)CN(Cc1ccc(C)o1)CC2 ?
Shiga inhibitor: -9; Cycloheximide cs: 6; NS1 function inh: 20%; Pf growth 96h: inconclusive; Pf growth 48h: inconclusive

How did OCC1OC(C#Cc2ccccc2)C=CC1OCc1ccccc1 (configuration not stated) do in these assays?
FBPA Giardia inh: -2%[12.9 µM]

What do the screens show for `O=C(O)Cc1ccc(NC(=O)c2cccc(NC(=O)c3ccco3)c2)cc1`?
Shiga inhibitor: 13; Cycloheximide cs: 9; FBPA Giardia inh: 7%; NS1 function inh: -1%; Pf growth 96h: inconclusive; Pf growth 48h: 5%

What do the screens show for `CC(=O)c1cccc(CN2CCCC(N3CCN(c4ccccc4F)CC3)C2)c1` (configuration not stated)?
Cycloheximide cs: 2; FBPA Giardia inh: 5%; NS1 function inh: 8%; Pf growth 96h: inconclusive; Pf growth 48h: inconclusive

What do the screens show for `CC(Sc1nnc2ccccn12)C(=O)Nc1ccc2c(c1)OCCO2` (configuration not stated)?
Shiga inhibitor: 85*; Cycloheximide cs: 21*; FBPA Giardia inh: 4%; Pf growth 96h: 33%; Pf growth 48h: 36%

What do the screens show for `O=C(Nc1sc2c(c1C(=O)O)CCCC2)C(=O)N1CCOCC1`?
Shiga inhibitor: 33*; Cycloheximide cs: 20*; NS1 function inh: 9%; Pf growth 96h: 16%; Pf growth 48h: 33%

What do the screens show for `CCOc1ccnc2c1c(=O)n(Cc1cc(OC)cc(OC)c1)c(=O)n2C`?
Shiga inhibitor: 14; Cycloheximide cs: 5; FBPA Giardia inh: 5%; NS1 function inh: 5%; Pf growth 96h: inconclusive; Pf growth 48h: inconclusive

How did Cc1ccc(S(=O)(=O)Nc2ccc(S(=O)(=O)Nc3nccs3)cc2)c([N+](=O)[O-])c1 do in these assays?
Shiga inhibitor: -3; Cycloheximide cs: -1; FBPA Giardia inh: -1%; NS1 function inh: -17%; Pf growth 96h: 2.9µM*; Pf growth 48h: 4%

How did CCN(CC)S(=O)(=O)c1ccc(S(=O)(=O)Nc2cc3c(cc2C(C)=O)OCO3)cc1 do in these assays?
Shiga inhibitor: -13; Cycloheximide cs: -9; FBPA Giardia inh: 12%; NS1 function inh: 6%; Pf growth 96h: 12µM*; Pf growth 48h: inconclusive

What do the screens show for `CCOc1ccccc1N1CCN(C(=O)c2ccccc2SCC(=O)N2CCCC2)CC1`?
Shiga inhibitor: 27*; Cycloheximide cs: 15*; NS1 function inh: 4%; Pf growth 96h: 13µM*; Pf growth 48h: inconclusive

Results for CCc1ccc(N/C(SC)=C(/C#N)C(N)=O)cc1 ?
Shiga inhibitor: 30; Cycloheximide cs: 4; FBPA Giardia inh: -1%; NS1 function inh: 1%; Pf growth 96h: -1%; Pf growth 48h: -11%

How did CCOc1ccc(OCC)c(NC(=O)c2ccc(CNc3c(N4CCCC4)c(=O)c3=O)cc2)c1 do in these assays?
Shiga inhibitor: -11; Cycloheximide cs: -5; FBPA Giardia inh: -2%; NS1 function inh: -2%; Pf growth 96h: inconclusive; Pf growth 48h: 12µM*

Results for O=C(CCl)NCCCN(C(=O)C(Cl)Cl)c1ccc([N+](=O)[O-])cc1 ?
Shiga inhibitor: 13; Cycloheximide cs: -1; FBPA Giardia inh: 3%; NS1 function inh: 4%; Pf growth 96h: 7.4µM*; Pf growth 48h: 6.6µM*

What do the screens show for `Cc1ccc(-n2c(-c3ccco3)nc3nc4ccccc4nc32)cc1`?
Shiga inhibitor: -17; Cycloheximide cs: -5; FBPA Giardia inh: 2%; NS1 function inh: 4%; Pf growth 96h: inconclusive; Pf growth 48h: -8%

Results for CC(=O)Nc1sc(NC(=O)c2ccc(Cl)cc2)nc1-c1cccs1 ?
Shiga inhibitor: -14; Cycloheximide cs: -3; FBPA Giardia inh: -6%; NS1 function inh: 0%; Pf growth 96h: 10%; Pf growth 48h: -7%

What do the screens show for `Cc1ccc(-n2c(-c3ccncc3)nnc2-c2ccco2)cc1`?
Shiga inhibitor: -8; Cycloheximide cs: -5; FBPA Giardia inh: 3%; NS1 function inh: -5%; Pf growth 48h: -5%

Results for CC(=O)OCC1OC(C#Cc2ccc(C(C)(C)C)cc2)C=CC1OC(C)=O (configuration not stated) ?
FBPA Giardia inh: 6%[12.9 µM]

What do the screens show for `Cc1cc(NC(=O)CSc2nc3ccsc3c(=O)n2CCCC(=O)NCCc2ccccc2)no1`?
Shiga inhibitor: 2; Cycloheximide cs: 10; FBPA Giardia inh: 4%; Pf growth 96h: -47%; Pf growth 48h: inconclusive

How did CC(=O)c1cnc(N2CCCCC2)nc1C do in these assays?
Shiga inhibitor: 13; Cycloheximide cs: 8; FBPA Giardia inh: 0%; NS1 function inh: -2%; Pf growth 48h: 9%

What do the screens show for `Cc1ccc(NC(=S)N/N=C2/CCCCc3ccccc32)cc1`?
Shiga inhibitor: 23; Cycloheximide cs: 17*; FBPA Giardia inh: 7%; NS1 function inh: -52%; Pf growth 96h: 12µM*; Pf growth 48h: inconclusive

What do the screens show for `c1ccc(N=P(c2nc3ccccc3o2)(N2CCOCC2)N2CCOCC2)cc1`?
Shiga inhibitor: 33*; Cycloheximide cs: 23*; FBPA Giardia inh: 1%; NS1 function inh: -9%; Pf growth 96h: 24%; Pf growth 48h: 41%

How did N[C@@H](Cc1ccc(O)cc1)c1nnc([C@H](CC(=O)O)NC(=O)C2CCNCC2)o1 do in these assays?
Shiga inhibitor: -6; Cycloheximide cs: 1; FBPA Giardia inh: -12%; NS1 function inh: 1%; Pf growth 96h: 49%; Pf growth 48h: 36%

How did CC(C)=NN/C(N)=N/C(=S)Nc1ccc(C)cc1 do in these assays?
Shiga inhibitor: 20; Cycloheximide cs: -2; FBPA Giardia inh: -6%; NS1 function inh: 14%; Pf growth 96h: 29%; Pf growth 48h: 25%
